CRFR2-BP antag: CRF-BP/CRF-R2 complex antagonism; inhibition, % at 11.8 µM; AID 588475; hit rate 0.59% among 350,000; HEK293 CRF-R2/CRF-BP, CRF-induced calcium fluorescence;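 active = inhibition of the ligand-induced calcium signal above about 50% at the single tested concentration, limit read from the data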
Cardiac RTF inh: cardiac RTF calcium desensitization | P19429+P45379 | IANBD-labeled cardiac RTF, Ca2+ fluorescence | inhibition, % at 7.15 µM | hit rate 0.12% among 340,000 | AID 493244;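 active = inhibition above the mean inhibition of all tested compounds plus 3 SD, cut at about 17% in these data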;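 note: assay run at fixed EC70 calcium of 1.6 mM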
ANO1 block: blocks the mouse calcium-activated chloride channel TMEM16A | normalized B-score (activity score, 25-100; higher = stronger inhibition) at 10 µM | hit rate 1.2% among 310,000 | Q8BHY3 | HEK293 TMEM16A/YFP iodide influx fluorescence, ionomycin;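 active = ratio plate-corrected score three or more library SD toward inhibition, starting fluorescence score within five deviations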;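 note: score derived from kinetic fluorescence span divided by baseline fluorescence per well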
Target sequence (Q8BHY3 whole entry, looked up): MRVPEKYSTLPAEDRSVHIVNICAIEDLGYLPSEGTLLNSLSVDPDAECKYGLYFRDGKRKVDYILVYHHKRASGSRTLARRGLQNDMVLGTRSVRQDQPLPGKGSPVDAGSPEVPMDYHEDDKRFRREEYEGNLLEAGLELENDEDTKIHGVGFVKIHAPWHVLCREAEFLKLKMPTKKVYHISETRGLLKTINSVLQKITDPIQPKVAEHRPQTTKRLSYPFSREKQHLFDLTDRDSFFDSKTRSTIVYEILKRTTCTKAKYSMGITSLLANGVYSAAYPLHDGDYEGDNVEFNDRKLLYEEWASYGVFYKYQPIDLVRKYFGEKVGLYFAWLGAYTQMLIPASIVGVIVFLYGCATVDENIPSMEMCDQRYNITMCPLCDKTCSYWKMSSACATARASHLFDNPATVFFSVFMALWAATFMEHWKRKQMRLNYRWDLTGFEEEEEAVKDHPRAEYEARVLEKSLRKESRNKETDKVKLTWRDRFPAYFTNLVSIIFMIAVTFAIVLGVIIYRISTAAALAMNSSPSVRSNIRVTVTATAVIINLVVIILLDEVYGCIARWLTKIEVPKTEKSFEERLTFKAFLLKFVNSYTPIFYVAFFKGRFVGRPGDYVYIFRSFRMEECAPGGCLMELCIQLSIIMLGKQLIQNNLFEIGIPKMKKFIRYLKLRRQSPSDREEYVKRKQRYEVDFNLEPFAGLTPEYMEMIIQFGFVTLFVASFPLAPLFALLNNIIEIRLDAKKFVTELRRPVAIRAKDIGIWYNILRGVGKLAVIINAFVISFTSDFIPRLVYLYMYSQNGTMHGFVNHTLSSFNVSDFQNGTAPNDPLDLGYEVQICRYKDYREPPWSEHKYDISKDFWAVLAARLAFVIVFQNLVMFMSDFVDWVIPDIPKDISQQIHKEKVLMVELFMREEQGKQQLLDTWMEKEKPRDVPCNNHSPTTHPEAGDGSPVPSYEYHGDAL
CRFR2-BP ag: CRF-BP/CRF-R2 complex agonism; HEK293 CRF-R2/CRF-BP, calcium dye fluorescence (FLIPR); percent of saturating CRF peptide response; activation, % at 13.2 µM; hit rate 0.46% among 350,000; AID 588473;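 active = activation of at least 50%, plus an integration ratio under a set limit after plate pattern correction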;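 note: plate controls were neutral control wells without compound for no effect and CRF at EC100 for full effect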
ANO1 activ: activators or potentiators of mouse TMEM16A chloride channel; Q8BHY3; HEK293 TMEM16A/YFP-H148Q/I152L, iodide quench fluorescence; hits give low values; B-score at 10 µM; hit rate 0.3% among 340,000; AID 623877;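 active = fluorescence-ratio B-score plate-corrected deviation score at least 3 library SD below zero, with starting fluorescence score within 5 deviations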;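 note: channel opened by trigger with iodide after compound preincubation; score built on the fluorescence ratio of max minus min over baseline; more negative score means more quench and so TMEM16A activation or potentiation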
RTF Ca sens act: increases calcium sensitivity of human cardiac regulated thin filaments; activation, % at 7.2 µM; AID 493008; hit rate 0.24% among 340,000; IANBD-labeled TnC RTF fluorescence at EC20 calcium; 0% EC20 calcium, 100% full calcium;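 active = activation above the mean over all tested compounds plus 3 SD, cut at about 30% in these data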;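 note: rise in fluorescence read as greater calcium sensitivity of cardiac thin filaments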
An asterisk follows results filed as active; i = inactive; / = no result given. Sampled rows, rich in hits. Any-hit rate of the full collection: about 2.4%.

SMILES	CRFR2-BP antag	Cardiac RTF inh	ANO1 block	CRFR2-BP ag	ANO1 activ	RTF Ca sens act
O=C1S/C(=C\c2ccc(N3CCOCC3)o2)C(=O)N1Cc1c(F)cccc1Cl	-29	-43	i	16	i	100*
Cc1ccc(S(=O)(=O)/N=C2/NC(=O)/C(=C/c3cc([N+](=O)[O-])ccc3O)S2)cc1	-137	-27	i	67*	i	16
N#C/C(=C/c1ccc(N2CCOCC2)o1)C(=O)Nc1ccccc1	-99	-177	/	149*	i	132*
CCOc1ccc(Oc2ccc(S(=O)(=O)N3CCOCC3)cc2N)cc1	39	-7	i	-3	i	-2
S=C(N/N=C/c1ccc2c(c1)OCO2)NC1CC2CCC1C2 (stereo not drawn)	-10	/	i	-1	i	/
O=S(=O)(Nc1nc2ccccc2nc1Cl)c1ccccc1C(F)(F)F	0	-14	i	0	i	-5
Clc1ccc2[nH]c3c(NCCN4CCOCC4)ncnc3c2c1	9	-9	i	-4	i	-6
CN(CC(=O)NCc1cccs1)CC(=O)Nc1ccc(F)c(F)c1F	-5	6	i	-1	i	-2
CCCCCN(C(=O)CCC(=O)OCC(=O)c1c(C)cc(C)cc1C)c1c(N)n(CCCC)c(=O)[nH]c1=O	52*	-2	i	-1	i	-12
CCC1CCCCN1C(=O)c1cc(COc2ccc3ncccc3c2)on1 (stereo not drawn)	1	-8	25*	0	i	0
CCN1C(=O)/C(=C\c2ccncc2)SC1=S	6	3	i	-2	i	-8
Cc1cc(-c2ccc(N3CCOCC3)cc2)nc2ccccc12	-40	-5	i	58*	i	6
CCN1CCN(c2nc3ccccc3nc2C(C#N)S(=O)(=O)c2ccc(C)c(C)c2)CC1 (stereo not drawn)	-1	-5	i	0	i	-2
COC(=O)c1ccccc1NC(=O)NCc1c(C)nn(C)c1C	11	2	i	-2	i	13
CCCCCCCCCCCC1=C(O)C(=O)C=C(O)C1=O	-88	10	i	62*	i	-13
O=C(C/C=N/OCc1c(Cl)cccc1Cl)c1cnc(-c2ccccc2)s1	5	-19	100*	-1	i	2
CCOC(=O)c1c(C)n(C)c2ccc(OCC(O)CN3CCN(C)CC3)cc12 (stereo not drawn)	13	-4	i	0	i	6
Nc1nnnn1-c1cccc([N+](=O)[O-])c1	17	-1	/	-1	i	-5
Cc1ccc(-c2ccc(/C=C3\C(=O)ON=C3c3ccccc3)o2)c([N+](=O)[O-])c1	-1	-4	100*	40	-5.7*	0
O=C(OCc1nnc(-c2ccccc2)o1)c1cccc(-n2cnnn2)c1	-3	9	i	0	i	-1
CN(C)CCN(C)Cc1c2ccccc2c(CN(C)CCN(C)C)c2ccccc12	-9	-29	i	18	-5.5*	26
O=C(O)c1cccc(-c2ccc(/C=N/Nc3ccc([N+](=O)[O-])cc3)o2)c1	-140	-43	i	166*	i	16
COc1ccc(CCNC(=O)C(CCC(N)=O)NS(=O)(=O)c2ccc(Cl)cc2)cc1OC (stereo not drawn)	6	-3	i	1	i	-1
CC1(C)Cc2c(sc3c2c(=O)n(Cc2ccccc2)c2nncn32)CO1	6	2	/	-1	i	2
O=C(NCCO)c1c(O)c2cccc3c2n(c1=O)CC3	56*	-13	i	8	i	9
SMILES	CRFR2-BP antag	Cardiac RTF inh	ANO1 block	CRFR2-BP ag	ANO1 activ	RTF Ca sens act
COc1ccc(NC(=O)CC2Nc3cc(C)c(C)cc3NC2=O)c([N+](=O)[O-])c1 (stereo not drawn)	-12	3	i	1	-5*	2
CC(=O)Nc1ccc(OCC(O)CN2C(C)(C)CC(O)CC2(C)C)cc1 (stereo not drawn)	53*	-4	i	-2	i	5
C#CCN1c2ccccc2Sc2cccnc21	-1	-40	i	0	i	30*
O=C(c1ccco1)N1CCN(c2ncnc3c2nnn3Cc2ccccc2Cl)CC1	15	2	i	3	i	7
O=C(C1=NN(c2ccccc2)C2C(=O)N(c3cccc(Cl)c3)C(=O)C12)c1ccccc1 (stereo not drawn)	-137	-27	i	116*	i	47*
CCC1(CC)Cc2ccccc2C(N)=C1C#N	-8	1	i	1	-53*	2
CCOC(=O)C1C(C)=CC(=O)CC1c1ccco1 (stereo not drawn)	67*	5	i	22	i	7
CC(C)(C)C(=O)/C(=C/c1ccc(Cl)cc1)n1cncn1	55*	-8	i	29	i	-1
COc1ccc(Oc2cn[nH]c2-c2ccc(OCC(=O)NN)cc2O)cc1	-35	-8	i	4	i	5
COc1ccc(-n2c(SCC(=O)NCC3CCCO3)nc3ccccc3c2=O)cc1Cl (stereo not drawn)	-14	/	/	2	/	/
O=C1N/C(=C\c2ccc(O)cc2)C(=O)c2ccccc21	-49	2	25*	15	i	2
Cc1c(C(c2ccccc2)c2c(C)n(C)n(-c3ccccc3)c2=O)c(=O)n(-c2ccccc2)n1C	13	-6	i	-3	i	-2
O=C(Cn1ncc2c3ccccc3n(Cc3ccccc3F)c2c1=O)NCCCN1CCCC1=O	-26	0	i	0	-5.2*	0
O=C(c1ccccc1)c1ccc2c(c1)OCCOCCOCCO2	6	-9	i	0	i	3
COc1ccc(NC(=O)C(=O)NNC(=O)c2cccs2)c(OC)c1	75*	-1	i	-5	i	-7
CN1/C(=C\C=N\O)C(C)(C)c2ccccc21	-2	-19	i	1	i	-3
CCN(CC)C(=O)C1=C(C)N(Cc2ccc(OC)cc2)C(=O)C(CC(=O)NCCc2ccccn2)C1 (stereo not drawn)	12	/	/	3	/	/
COc1cc(/C=C2\SC(=O)N(CC(=O)Nc3ccccc3F)C2=O)cc(Cl)c1O	-150	-3	i	169*	i	-1
CCC(C(=O)NC1CCCCC1)N(Cc1cccs1)C(=O)CCC(=O)Nc1cc(C)on1 (stereo not drawn)	-1	-9	i	-1	i	7
COc1ccc(C(=O)Nc2nnc(-c3ccccc3)o2)cc1OC	4	-10	i	-1	i	-5
O=C(O)c1nn(Cc2nc3ccccc3o2)c(=O)c2ccccc12	-25	-14	i	0	-4.8*	-11
